Measurements published in PubChem BioAssay (NCI).
Compounds without any hit were thinned out: in the full panel of roughly 79,000, 15% have a hit. Unmarked numbers belong to inactive results. Calls of active or inactive are those of the source. No stated cut-off is given here; in the data, active means growth inhibition above about 70%; inactive means the rest.

Tests used:
[1] = NCI Yeast Anticancer Drug Screen. Data for the rad50 strain (AID 155);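 further: 0% = growth of vehicle-only cultures of the same strain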; settings: S. cerevisiae rad50 strain growth inhibition, stronger effect = higher value
Outline: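 DNA repair mutant yeast, compound exposure, growth read-out; inhibition is taken relative to vehicle.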

[2] = NCI Yeast Anticancer Drug Screen. Data for the mec2-1 strain (AID 157); settings: S. cerevisiae mec2-1 strain, stronger effect = higher value
Outline: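 Each compound was tested on mec2-1 yeast, a strain altered in DNA damage repair or cell cycle control. Growth inhibition is reported relative to vehicle.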

[3] = NCI Yeast Anticancer Drug Screen. Data for the sgs1 mgt1 strain (AID 161);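 further: 0% = growth of cultures given vehicle only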; settings: S. cerevisiae sgs1 mgt1 strain, stronger effect = higher value
Outline: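 Inhibition of yeast growth, normalised to vehicle-treated controls, is reported for a strain bearing genetic alterations in DNA damage repair.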

[4] = NCI Yeast Anticancer Drug Screen. Data for the cln2 rad14 strain (AID 165);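 further: 0% = growth equal to vehicle treated cultures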; settings: S. cerevisiae cln2 rad14 strain, stronger effect = higher value
Outline: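 Test compounds were added to cln2 rad14 yeast cultures; inhibition of growth was then determined by comparison with vehicle treatment.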

[5] = NCI Yeast Anticancer Drug Screen. Data for the bub3 strain (AID 167); settings: S. cerevisiae bub3 mutant strain, stronger effect = higher value
Outline: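 In this screen, a yeast mutant lacking normal mitotic checkpoint function is challenged with compound. Relative growth versus vehicle gives the inhibition value.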

[6] = NCI Yeast Anticancer Drug Screen. Data for the mlh1 rad18 strain (AID 175); settings: S. cerevisiae mlh1 rad18 strain growth inhibition, stronger effect = higher value
Outline: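 Inhibition values reflect reduced growth of mutant yeast versus vehicle-treated controls following compound exposure; the mutations affect DNA damage repair.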

[7] = at 5.0 µM (retest, dose inferred, filed as 0.5)
[8] = at 50.0 µM (retest, dose inferred, filed as 5.0)

| Compound | growth inhibition [1, 7] | growth inhibition [1, 8] | growth inhibition ([1]; at 50.0 µM) | growth inhibition [2, 7] | growth inhibition [2, 8] | growth inhibition ([2]; at 50.0 µM) | growth inhibition [3, 7] | growth inhibition [3, 8] | growth inhibition ([3]; at 50.0 µM) | growth inhibition [4, 7] [%] | growth inhibition [4, 8] | growth inhibition ([4]; at 50.0 µM) | growth inhibition [5, 7] | growth inhibition [5, 8] | growth inhibition ([5]; at 50.0 µM) | growth inhibition [6, 7] | growth inhibition [6, 8] | growth inhibition ([6]; at 50.0 µM) |
| --- | --- | --- | --- | --- | --- | --- | --- | --- | --- | --- | --- | --- | --- | --- | --- | --- | --- | --- |
| CC12CC(Sc3ccccc3N1)c1ccccc1O2 (stereo unspecified) | 37% | 54% | 42.2% | 28% | 46% | 25.3% | 43% | 80% (active) | 51.8% | 33 | 40% | 27.4% | 40% | 73% (active) | 76.3% (active) | 40% | 73% (active) | 44.5% |
| COC(=O)CSc1n[nH]c(-c2ccc(O)c([N+](=O)[O-])c2)n1 | 17% | 47% | 53.9% | 31% | 56% | 53.2% | 25% | 71% (active) | 75.6% (active) | 40 | 57% | 65.5% | 35% | 51% | 53% |  |  |  |
| COP(=O)(OC)/C(=C/c1cn(C(c2ccccc2)(c2ccccc2)c2ccccc2)cn1)NC=O | 5% | 16% | 2.1% | 2% | -5% | 60.7% | -4% | 41% | 79.9% (active) | 1 | 14% | 0.6% | 0% | 9% | -1.7% | -12% | 40% | 39.2% |
| CCN(CC)CCNC(=O)c1ccc(N=Cc2cc(Cl)cc(Cl)c2O)cc1 | 48% | 49% | 81.2% (active) | 32% | 48% | 91% (active) | 49% | 97% (active) | 88.8% (active) | 24 | 99% (active) | 84.8% (active) | 88% (active) | 97% (active) | 89.2% (active) | 46% | 39% | 85.7% (active) |
| O=C(O)C(O)C(O)C(OC1OC(CO)C(O)C(O)C1O)C(O)CO.[Br][Pt].[NH-]C1CCCCC1[NH-] (stereo unspecified) | 50% | 97% (active) | 67.8% | 65% | 88% (active) | 62.9% | 89% (active) | 99% (active) | 89.5% (active) | 24 | 72% (active) | 72% (active) | 79% (active) | 97% (active) | 83.6% (active) | 69% | 98% (active) | 56% |
| C=C(CC)C[C@@H]1C[C@]2(C(=O)OC)c3[nH]c4ccccc4c3CCN2C1=O | -1% | 94% (active) | 52.5% | 0% | 85% (active) | 26.9% | 8% | 98% (active) | 58.4% | 15 | 77% (active) | 62.5% | 2% | 18% | 48.5% |  |  |  |
| OC(c1ccccc1)(c1ccccc1)c1ccc[cH-]1.OC(c1ccccc1)(c1ccccc1)c1ccc[cH-]1.[Fe+2] | 3% | -5% | -0.6% | 3% | -1% | 9.45% | 3% | -16% | -2.3% | 4 | -15% | -13.6% | 3% | -1% | 70.4% (active) |  |  |  |
| CCN(CC)CCCC(C)Nc1cc(O)c2c(c1O)C(=O)c1ccccc1C2=O (stereo unspecified) | 96% (active) | 98% (active) | 98.8% (active) | 95% (active) | 99% (active) | 98.5% (active) | 98% (active) | 99% (active) | 98.8% (active) | 53 | 98% (active) | 97.2% (active) | 95% (active) | 98% (active) | 97.8% (active) | 94% (active) | 98% (active) | 98.8% (active) |
| CC(C)C(Sc1nc(-c2ccccc2)c(-c2ccccc2)[nH]1)C(=O)NN (stereo unspecified) | -7% | 91% (active) | 90.2% (active) | -36% | 96% (active) | 33.4% | -3% | 94% (active) | 91.5% (active) | 17 | 98% (active) | 90% (active) | 29% | 98% (active) | 89% (active) |  |  |  |
| Cc1c(C(=O)N(CCO)CCO)[n+](=O)c2ccccc2n1[O-] | 5% | 3% | 28.9% | 13% | 7% | -5.35% | 38% | 18% | 14.7% | 1 | 2% | 39% | 3% | 26% | -5.1% |  |  |  |
| c1ccc2c(c1)CCN2CCc1c[nH]c2ccccc12 | 0% | 12% | 89.6% (active) | -5% | -12% | 91.8% (active) | -10% | 3% | 89.8% (active) | 23 | 31% | 89.8% (active) | -26% | 43% | 89.3% (active) |  |  |  |
| O=C(OC12CCCCC1CCCC2)c1ccc([N+](=O)[O-])cc1 (stereo unspecified) | 28% | 98% (active) | 98% (active) | 29% | 99% (active) | 99.5% (active) | 32% | 99% (active) | 99.1% (active) | 11 | 99% (active) | 99.5% (active) | 33% | 99% (active) | 99.4% (active) | 44% | 98% (active) | 99.2% (active) |
| COc1ccc(Cc2cncc3c(O)c(OC)ccc23)cc1O | -1% | 44% | 80.2% (active) | 0% | 50% | 69.2% | -13% | 50% | 39.2% | 2 | 14% | 59.9% | -1% | 21% | 86.4% (active) | 6% | 49% | 89.5% (active) |
| COc1ccc(C(=O)C(c2ccc(OC)cc2)C2(O)C(=O)Nc3c(Cl)cc(Cl)cc32)cc1 (stereo unspecified) | 37% | 37% | 91% (active) | -20% | -20% | 92.3% (active) | 8% | 8% | 90% (active) | 25 | 25% | 90.9% (active) | -6% | -6% | 90.7% (active) | -18% | -18% | 90.7% (active) |
| Nc1ccc(C(=O)Nc2ccc(C(=O)Nc3ccc(/C=C/c4ccc(NC(=O)c5ccc(N)cc5)cc4S(=O)(=O)O)c(S(=O)(=O)O)c3)cc2)cc1 | -2% | 87% (active) | 68.5% | -21% | 76% (active) | 72.8% (active) | 3% | 78% (active) | 69.3% | 16 | 39% | 18.3% | -15% | 82% (active) | 70.4% (active) | -15% | 61% | 74.2% (active) |
| COc1cccc(NC(=S)NC2CC(C)CC(C)(C)C2)c1 (stereo unspecified) | 24% | 94% (active) | 86.5% (active) | -11% | 85% (active) | 89.3% (active) | -1% | 94% (active) | 89.8% (active) | 30 | 90% (active) | 86.2% (active) | 8% | 93% (active) | 89.2% (active) | -7% | 93% (active) | 84.8% (active) |
| O=C1O/C(=C(/Cl)c2c3ccccc3cc3ccccc23)c2ccccc21 | -22% | 95% (active) | 81.1% (active) | -13% | 92% (active) | 80.2% (active) | -15% | 96% (active) | 82.3% (active) | -4 | 94% (active) | 68.7% | -25% | 95% (active) | 84.5% (active) | 27% | 95% (active) | 82.2% (active) |
| O=C1c2ccccc2C(=O)N1CCn1ccc(NC(c2ccccc2)(c2ccccc2)c2ccccc2)nc1=O | 48% | 48% | 66.3% | 28% | 28% | 74.9% (active) | 50% | 50% | 67.2% | 5 | 5% | 80.6% (active) | 27% | 27% | 79.2% (active) |  |  |  |
| CCCCCC/C=C\C=O | -1% | 4% | 67.7% | -6% | 13% | 37.1% | 3% | 17% | 64% | -6 | 12% | 52% | -2% | 6% | 79.5% (active) |  |  |  |
| N#Cc1ccc(C(F)(F)F)cc1[N+](=O)[O-] | 47% | 99% (active) | 99% (active) | 44% | 99% (active) | 99.2% (active) | 63% | 99% (active) | 99.4% (active) | 20 | 99% (active) | 98.8% (active) | 31% | 99% (active) | 99.2% (active) | 37% | 99% (active) | 99.2% (active) |
